# Screening results: PubChem, The Scripps Research Institute Molecular Screening Center
# PAFAH2 inh: inhibitors of human PAFAH2 | actives 0.99% (n = 340,000) | recombinant PAFAH2, FP-rhodamine activity probe, fluorescence polarization | inhibition, % at 3.39 µM | Q99487;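 active = inhibition above the mean over all tested compounds plus 3 SD, cut at about 30% in these data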;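 note: inhibitors block probe labeling of enzyme so polarization drops; 0% = enzyme with DMSO and 100% = wells lacking PAFAH2 protein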
# PAFAH1B2 inh: PAFAH1B2 (human) inhibition | actives 1.2% (n = 340,000) | recombinant PAFAH1B2, FP-rhodamine activity probe, fluorescence polarization | inhibition, % at 3.39 µM | P68402;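 active = inhibition above the mean of all tested compounds plus 3 SD, cut at about 24% in these data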;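 note: 0% = enzyme with DMSO and 100% = wells lacking PAFAH1B2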
# Target sequence (P68402 whole entry, looked up): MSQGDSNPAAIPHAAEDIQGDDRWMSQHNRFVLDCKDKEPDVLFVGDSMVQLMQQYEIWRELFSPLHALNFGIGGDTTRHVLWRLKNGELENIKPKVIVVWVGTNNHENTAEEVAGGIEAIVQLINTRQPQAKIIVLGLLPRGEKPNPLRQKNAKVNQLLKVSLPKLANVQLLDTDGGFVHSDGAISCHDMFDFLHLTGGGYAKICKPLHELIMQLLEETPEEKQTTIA
# pPAFAH FP inh: inhibitors of human plasma PAF acetylhydrolase (pPAFAH); Q13093; AID 463082; actives 1.5% (n = 330,000); recombinant pPAFAH, FP-rhodamine probe fluorescence polarization; inhibition, % at 3.39 µM;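 active = inhibition above the mean inhibition across the screen plus 3 SD, cut at about 25% in these data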;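 note: inhibitors block binding of the rhodamine activity-based probe so polarization drops; 0% = enzyme with DMSO and 100% = wells lacking pPAFAH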
# PAFAH1B3 inh: inhibitors of human PAFAH1B3; Q15102; actives 0.28% (n = 340,000); recombinant PAFAH1B3, FP-rhodamine probe, fluorescence polarization; inhibition, % at 3.39 µM; AID 492972;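 active = inhibition above the screen-wide average of all tested compounds plus 3 SD, cut at about 25% in these data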;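 note: 0% = enzyme with DMSO only and 100% = wells lacking PAFAH1B3 protein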
# TCR-CD3 inh: blocks the human TCR-CD3 interaction; TAMRA-labeled TCR probe fluorescence, biochemical; inhibition, % at 9.4 µM; actives 0.37% (n = 360,000); in the data active = inhibition above about 19%;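 note: recombinant mutant TCR 2C K166C tagged with TAMRA read by polarization; 0% = receptor in buffer alone and 100% = receptor with positive control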
# PAFAH2 confirm: PAFAH2 (human) inhibition, confirmed; shares compounds with PAFAH2 inh; AID 493030; inhibition, % at 3.39 µM; recombinant PAFAH2, FP-rhodamine activity probe, fluorescence polarization; actives 65% (n = 2,300);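 active = mean inhibition over three repeats above a set limit taken from the earlier primary screen, cut at about 30% in these data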;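 note: inhibitor blocks binding of rhodamine activity probe so polarization falls; 0% = enzyme with DMSO and 100% = wells lacking PAFAH2 protein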
# Numbers without * were called inactive; nt = not tested or not shown. Sampled rows, rich in hits. Any-hit rate of the full collection: about 2.7%.
SMILES,PAFAH2 inh,PAFAH1B2 inh,pPAFAH FP inh,PAFAH1B3 inh,TCR-CD3 inh,PAFAH2 confirm
CCOC(=O)CC(c1ccc(N)cc1)n1c(C)ccc1C (stereo unspecified),3,2,-1,-2,5,nt
CC(=O)c1cccc(NC(=O)COC(=O)C2=COCCO2)c1,44*,1,2,2,-2,38*
CCOc1cc(/C=C2\C(=O)N(c3nc(-c4ccc(Br)cc4)cs3)N=C2c2ccccc2)ccc1O,55*,2,41*,15,nt,45*
COCCN(C(=O)COC(=O)CCC1CCCC1)c1c(N)n(Cc2ccccc2)c(=O)[nH]c1=O,-2,4,1,3,3,nt
Cc1ccc(NC(=O)COC(=O)CN2C(=O)C3CCCCC3C2=O)cc1S(=O)(=O)N1CCOCC1 (stereo unspecified),7,4,0,2,-7,nt
Cc1ccc(C(=O)O/N=C(\c2ccccc2)c2ccncc2)cc1,nt,nt,22,nt,6,nt
O=C(COC(=O)C1=COCCO1)Nc1cccc(Oc2ccccc2)c1,90*,5,4,10,-2,74*
O=C(COC(=O)c1cc(S(=O)(=O)N2CCOCC2)ccc1F)NCCc1ccc(F)cc1,1,8,4,12,-4,nt
COc1ccc(C(=O)OCN2C(=O)c3ccccc3C2=O)cc1,37*,3,-3,1,9,24
COc1ccc(-c2nc3ccc(C)cc3c(=O)o2)cc1OC,43*,-5,4,-2,11,42*
O=C(COC(=O)/C=C/c1ccco1)NCc1ccccc1Cl,75*,7,0,7,-9,63*
Cc1ccc(S(=O)(=O)N2CCN(C(=O)COC(=O)c3ccccc3OC(F)F)CC2)c(C)c1,8,1,nt,3,-4,nt
O=C(CSC(=S)N1CCCC1)Nc1cc2c(cc1Br)OCCO2,6,-3,1,10,5,nt
C[C@@H]1ON(C)[C@H]2C[C@H]3c4cc(N5CCCCC5)ccc4CCN3C[C@@H]12,nt,nt,nt,nt,-1,nt
COCCNC(=O)c1cccc(S(=O)(=O)N2CC3(C)CC2CC(C)(C)C3)c1 (stereo unspecified),-1,9,1,7,4,nt
CCCN1CCCCC(NC(=O)c2ccc3ccccc3c2)C1=O (stereo unspecified),nt,nt,nt,nt,0,nt
COc1ccc(NC(=O)COC(=O)c2ccc3c(c2)OCCO3)cc1OC,14,-2,4,3,0,nt
Cc1ccsc1C(=O)OCC(=O)Nc1cccc(S(=O)(=O)NC2=NCCCCC2)c1,46*,5,3,4,-3,33*
COc1ccc(NC(=O)CN(C)C(=O)Cc2ccc(S(=O)(=O)N3CCOCC3)s2)cc1,-1,-2,7,1,6,nt
Cc1ccc(C(=O)OCC(=O)NCc2ccco2)cc1,45*,1,3,2,4,37*
Cc1ccc(C(=O)OCC(=O)N2CCc3ccccc32)cc1,63*,0,3,4,5,63*
COc1ccc2c(c1)[C@@H](NC(=O)c1ccncc1)[C@@H]1Cc3ccccc3[C@H]21,nt,nt,nt,nt,0,nt
COc1ccc(NC2CC(=O)N(c3ccccc3)C2=O)cc1 (stereo unspecified),41*,7,0,4,-10,2
CCN(CC)c1ccc(C(=O)OCC(=O)Nc2ccccc2-c2ccccc2)cc1,77*,-4,20,5,0,51*
O=C(COC(=O)c1ccco1)Nc1cc(S(=O)(=O)N2CCOCC2)ccc1Cl,58*,6,0,8,5,35*
COc1ccc(-c2nn(-c3ccccc3)cc2C2CC(c3cccs3)=NN2C(=O)CCCC(=O)O)cc1 (stereo unspecified),-13,3,7,6,-8,nt
CNS(=O)(=O)c1cccc(C(=O)OCC(=O)Nc2cc(F)ccc2F)c1,45*,7,7,4,4,32*
